In the supplement of paper PMC11219838:
Values without a mark were called inactive.

Experiments:
Settings in all cases: 60 µM; 5 days; temperature: 20 °C
[1] = test system: Meloidogyne hapla J2; test: proportion of mobile M. hapla J2 relative to DMSO control (fraction of DMSO control); higher = more viable, less nematicidal, active = 0.7 or less
How it was run: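 Compound was pinned to 60 µM final (0.6% v/v DMSO) into 96-well wells, each holding about 25 M. hapla J2 in distilled water. Plates were sealed and shaken for 5 days at 20 °C and 200 rpm, then given 2 µL 1 M NaOH per well. Microscopic mobility scores were normalised to the mean of the plate's own DMSO wells, eight per plate, with two biological replicates averaged.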

[2] = test system: Caenorhabditis elegans dauer (daf-2(e1370)); test: proportion of mobile C. elegans dauer larvae relative to DMSO control (fraction of DMSO control); higher = more viable, less nematicidal, active = 0.63 or less; extreme values may be limits of the assay
How it was run: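 Synchronized C. elegans daf-2(e1370) larvae were held at 25 °C for 48 h on MYOB plates with E. coli OP50 to form dauers, and about 20 dauers were added per 96-well well in liquid NGM. Compound was pinned to 60 µM final (0.6% v/v DMSO), and sealed plates were shaken at 200 rpm for 5 days at 20 °C. The proportion of mobile worms was scored under a dissection microscope relative to DMSO controls and averaged over two biological replicates.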

[3] = test system: Ditylenchus dipsaci; test: proportion of mobile D. dipsaci (mixed stage) relative to DMSO control (fraction of DMSO control); higher = more viable, less nematicidal, active = 0.86 or less; extreme values may be limits of the assay
How it was run: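 Mobility values are relative to DMSO controls and are averages of two biological replicates. For each well of a 96-well plate, about 20 D. dipsaci worms, grown on pea plants in Gamborg B-5 agar and funnel-extracted into water, were dispensed in distilled water. Plates received pinned compound at 60 µM final with 0.6% v/v DMSO and were sealed and shaken at 200 rpm for 5 days at 20 °C before 2 µL 1 M NaOH was added and mobile worms were scored by microscope.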

| Compound | proportion of mobile M. hapla J2 [1] | proportion of mobile C. elegans dauer larvae [2] | proportion of mobile D. dipsaci [3] |
| --- | --- | --- | --- |
| COc1nc(-c2ccc(C)cc2)ccc1-c1noc(-c2ccc(F)cc2)n1 | 0.925 | 1 | 1 |
| COc1ccc(-c2nc(-c3ccc(Cl)cc3)no2)cc1 | 1 | 1 | 1 |
| CC(=O)Nc1ccc(NC(=O)c2ccccc2-c2nc(-c3cccc(C)c3)no2)cc1 | 1.01 | 1 | 1 |
| COc1ccc(NC(=O)c2ccccc2-c2nc(-c3ccccc3C)no2)cc1 | 0.81 | 1 | 1 |
| O=C(c1ccccc1-c1nc(-c2ccc(F)cc2)no1)N1CCCC1 | 1.06 | 1 | 1 |
| Cc1ccccc1CSc1nnc(-c2ccncc2)o1 | 0.754 | 1 | 1 |
| Cc1ccccc1OCc1nc(-c2ccc(NC(=O)c3ccc(Br)o3)cc2)no1 | 0.726 | 1 | 1 |
| O=C(CSc1nnc(-c2ccccc2)o1)Nc1ccc(F)cc1F | 1.03 | 1 | 1 |
| c1ccc2c(-c3nc(-c4ccncc4)no3)cccc2c1 | 0.917 | 1 | 1 |
| COc1ccccc1-c1nnc(SCc2ccc(F)cc2)o1 | 0.329 (active) | 1 | 1 |
| Cc1cc(Cl)ccc1OCc1nc(-c2cccnc2)no1 | 1 | 1 | 1 |
| Cn1c(SCc2nnc(-c3ccccc3)o2)nnc1-c1ccco1 | 0.827 | 1 | 1 |
| Ic1ccccc1-c1nc(-c2cccnc2)no1 | 1.02 | 1 | 1 |
| CC(=O)c1c(C)cc(C)c(CSc2nnc(-c3ccco3)o2)c1C | 0.906 | 1 | 1 |
| Cc1ccccc1CSc1nnc(-c2ccco2)n1C | 1.03 | 1 | 0.75 (active) |
| CCc1cccc(C)c1NC(=O)CSc1nnc(-c2ccccc2)o1 | 1.04 | 1 | 1 |
| CCOc1ccc(NC(=O)CSc2nnc(-c3ccccc3Cl)o2)cc1 | 0.974 | 1 | 1 |
| COc1ccc(-c2noc(COc3ccc(C)cc3C)n2)cc1 | 0.93 | 1 | 1 |
| COc1nc2ccc(C)cc2cc1-c1noc(-c2cccnc2)n1 | 0.972 | 1 | 1 |
| COc1cccc(NC(=O)CSc2nnc(-c3ccc(Br)cc3)o2)c1 | 0.966 | 1 | 1 |
| O=C(CSc1nnc(-c2cccc(Br)c2)o1)c1ccccc1 | 1.02 | 1 | 0.714 (active) |
| Cc1cccc(OCc2nc(-c3ccc(Br)cc3)no2)c1 | 1.04 | 1 | 1 |
| N#Cc1ccc(OCc2nc(-c3ccc(Br)o3)no2)cc1 | 1.06 | 1 | 1 |
| Brc1ccc(CSc2nnc(-c3ccco3)o2)cc1 | 0.995 | 1 | 1 |
| O=C(CSc1nnc(-c2ccccc2)o1)Nc1cccc(F)c1 | 0.853 | 1 | 1 |

| Compound | proportion of mobile M. hapla J2 [1] | proportion of mobile C. elegans dauer larvae [2] | proportion of mobile D. dipsaci [3] |
| --- | --- | --- | --- |
| CCOC(=O)c1sc(NC(=O)CSc2nnc(-c3ccc(Cl)cc3)o2)c(C(=O)OCC)c1C | 0.906 | 1 | 1 |
| O=C(CSc1nnc(-c2ccccc2)o1)N1CCc2ccccc21 | 0.993 | 1 | 1 |
| Cn1c(SCc2nc(-c3ccccc3)no2)nnc1-c1ccco1 | 0.98 | 1 | 1 |
| CCCOc1ccc(-c2ccc(-c3nc(-c4cccnc4)no3)cc2)cc1 | 1.02 | 1 | 1 |
| Cc1ccc(OC(C)c2nc(-c3ccncc3)no2)cc1C (centres undefined) | 0.995 | 1 | 1 |
| CCn1c(SCc2nc(-c3cccs3)no2)nnc1-c1ccco1 | 0.813 | 1 | 1 |
| Cc1ccc(C(=O)Nc2ccccc2-c2nc(-c3ccncc3)no2)cc1C | 1.06 | 1 | 1 |
| CC(Oc1ccc(C(C)(C)C)cc1)c1nc(-c2ccncc2)no1 (centres undefined) | 0.856 | 1 | 1 |
| O=C(CSc1nnc(-c2ccc(Br)cc2)o1)NC1CCCC1 | 0.944 | 1 | 1 |
| Cc1cc(OCc2nc(-c3ccncc3)no2)cc(C)c1Br | 1.03 | 1 | 1 |
| Brc1ccc(-c2noc(-c3cccs3)n2)cc1 | 0.884 | 0.383 (active) | 1 |
| Cc1cc(C)c(C)c(OCc2nc(-c3ccccc3)no2)c1 | 0.95 | 1 | 1 |
| O=C(CSc1nnc(-c2ccc(Cl)cc2Cl)o1)c1ccc2c(c1)OCCO2 | 0.719 | 1 | 1 |
| CCc1nc(-c2ccc(-c3ccccc3)nc2OC)no1 | 0.99 | 1 | 1 |
| Cc1ccc(-c2nnc(SCC(=O)NCc3ccccc3)o2)cc1 | 1.04 | 1 | 1 |
| Cc1ccccc1CSc1nnc(-c2ccco2)o1 | 0.547 (active) | 0.5 (active) | 1 |
| Cc1cc(C)cc(-c2nc(-c3ccc(Cl)cc3)no2)c1 | 0.938 | 1 | 1 |
| Cc1cc(OCc2nc(-c3cccnc3)no2)ccc1Cl | 0.942 | 1 | 1 |
| Ic1cccc(-c2nc(-c3cccnc3)no2)c1 | 1.04 | 1 | 1 |
| COc1nc(-c2ccccc2)ccc1-c1noc(-c2ccco2)n1 | 0.685 (active) | 1 | 1 |
| O=C(CSc1nnc(-c2ccc(Br)cc2)o1)Nc1cccc2ccccc12 | 0.923 | 1 | 1 |
| COc1ccccc1-c1nnc(SCC(=O)Nc2ccc(C)cc2)o1 | 1.03 | 1 | 0.885 |
| Cc1cc(C)c(CSc2nnc(-c3ccccc3)o2)c(C)c1 | 0.962 | 1 | 1 |
| Cc1ccccc1OCc1nc(-c2cccc(C(F)(F)F)c2)no1 | 0.946 | 1 | 1 |
| Cc1cc(C)nc(SCc2nc(-c3ccccc3)no2)n1 | 1.05 | 1 | 1 |

| Compound | proportion of mobile M. hapla J2 [1] | proportion of mobile C. elegans dauer larvae [2] | proportion of mobile D. dipsaci [3] |
| --- | --- | --- | --- |
| O=C(CSc1nnc(-c2ccccc2)o1)Nc1cccc(Br)c1 | 1.05 | 1 | 1 |
| Cn1c(SCc2nc(-c3ccc(Br)cc3)no2)nnc1-c1ccco1 | 0.835 | 1 | 1 |
| CC(=O)Nc1ccc(NC(=O)c2ccccc2-c2nc(-c3ccccc3Cl)no2)cc1 | 0.866 | 1 | 1 |
| CCCSc1nnc(-c2ccc(Cl)cc2Cl)o1 | 0.991 | 0.143 (active) | 1 |
| CCc1ccc(NC(=O)CSc2nnc(-c3ccco3)o2)cc1 | 0.899 | 1 | 1 |
| Cc1ccc(-c2noc(-c3ccc(Cl)cc3)n2)cc1 | 1.03 | 1 | 1 |
| COc1ccc(-c2nnc(SCC(=O)Nc3ccc(Br)cc3C)o2)cc1 | 0.929 | 1 | 0.667 (active) |
| CC(C)(C)C(=O)CSc1nnc(-c2ccc(Cl)cc2Cl)o1 | 0.873 | 1 | 1 |
| Cc1ccc(-c2noc(COc3ccc(C)cc3C)n2)cc1 | 1.02 | 1 | 1 |
| CCCCC(=O)Nc1ccccc1-c1nc(-c2ccncc2)no1 | 1.06 | 1 | 1 |
| Brc1ccc(-c2noc(CSc3ccccc3)n2)cc1 | 1.09 | 1 | 1 |
| Cc1ccc(-c2nc(-c3ccc4c(c3)OCO4)no2)cc1 | 1 | 1 | 1 |
| CCOc1ccccc1-c1nnc(SCC(=O)N2CCC(C)CC2)o1 | 0.856 | 1 | 1 |
| Cc1ccc(-c2noc(-c3ccc(Br)o3)n2)s1 | 0.965 | 1 | 1 |
| Cc1cccc(-c2noc(COc3ccc(Cl)cc3C)n2)c1 | 0.925 | 1 | 1 |
| Cc1cccc(-c2noc(-c3cc(Cl)ccc3Cl)n2)c1 | 1.08 | 1 | 1 |
| Cn1c(SCc2ccc(Cl)cc2)nnc1-c1ccco1 | 1.05 | 1 | 1 |
| Clc1cc(Br)ccc1OCc1nc(-c2cccnc2)no1 | 1.04 | 1 | 1 |
| COc1ccc(NC(=O)CSc2nnc(-c3ccccc3C)o2)cc1 | 0.838 | 1 | 1 |
| O=C(CSc1nnc(-c2cccc(Cl)c2)o1)N1CCCCC1 | 1 | 1 | 1 |
| COc1ccc(-c2noc(COc3ccccc3)n2)cc1 | 1.02 | 1 | 1 |
| Cc1ccc(-c2nnc(SCC(=O)Nc3nccs3)o2)cc1 | 1.04 | 1 | 1 |
| Cc1cc(Br)ccc1OCc1nc(-c2ccccn2)no1 | 0.973 | 1 | 1 |
